Measured values: PubChem BioAssay (NCI)
The panel holds about 83,000 compounds, 20% with a hit somewhere; the sample as a whole holds those more often.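 Step 1: grow cells in 96-well plates. Step 2: add test compound at a single concentration. Step 3: incubate 48 h. Step 4: record percent growth.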 Activity calls are given as the source filed them. How the source made its calls: active means growth percent below 10; inactive means the rest.

Experiments:
Experiment in all cases: NCI-60 one-dose screen, 48 h (100 = growth as untreated, 0 = no growth, -100 = all killed)
Conditions in all cases: 10 µM unless noted
[1] = test system: NCI-H23 lung
[2] = test system: NCI-H226 lung
[3] = test system: NCI-H322M lung
[4] = test system: HOP-62 NSCLC
[5] = test system: NCI-H460 lung
[6] = test system: HOP-92 NSCLC
[7] = test system: NCI-H522 lung
[8] = test system: A549/ATCC NSCLC
[9] = test system: 786-0 renal
[10] = test system: COLO 205 colon
[11] = test system: DU-145 prostate
[12] = test system: K-562 leukemia
[13] = test system: MALME-3M melanoma
[14] = test system: MDA-MB-231 breast
[15] = test system: RXF 393 renal
[16] = test system: SF-268 CNS
[17] = test system: SF-295 CNS
[18] = test system: SF-539 CNS
[19] = test system: UACC-257 melanoma
[20] = test system: M14 melanoma

Measured: growth

Cc1cc(C2(c3cc(C)c(OCC(O)CNc4c(C)n(C)n(-c5ccccc5)c4=O)cc3C(C)C)OC(=O)c3ccccc32)c(C(C)C)cc1OCC(O)CNc1c(C)n(C)n(-c2ccccc2)c1=O (stereo not given)
active: [6] -9.82% | [7] 8.24% | [12] 4.53% | [14] -36.5% | [15] 1.98%
inactive: [1] 34.7% | [2] 42% | [3] 61% | [4] 52% | [5] 18.2% | [8] 22.4% | [9] 24.2% | [10] 10.6% | [11] 50.7% | [13] 26.3% | [16] 32.6% | [17] 24% | [18] 38.9% | [19] 27.5% | [20] 29.2%

COc1ccc2[nH]c(O)c(N=Nc3nc(-c4ccc(C#N)cc4)cs3)c2c1
inactive: [1] 55.9% | [2] 98.4% | [3] 83.9% | [4] 77.5% | [5] 29.2% | [6] 25.1% | [7] 65.4% | [8] 51.8% | [10] 86% | [11] 52.9% | [12] 67.7% | [13] 15.1% | [14] 59.7% | [15] 38% | [16] 82.6% | [17] 68.8% | [18] 48.9% | [19] 70.6% | [20] 82.3%
active: [9] -73.4%

C=CC(=O)N1CCN(c2ccc3nc4c(nc3c2C(F)(F)F)C(=O)c2ncccc2C4=O)CC1
active: [1] -61.5% | [5] -34.3% | [6] -3.31% | [7] -8.31% | [8] 2.38% | [10] -22.8% | [12] 3.62% | [13] -97.9% | [14] -13.6% | [18] -32.9% | [19] -82.7% | [20] -59.9%
inactive: [2] 63.8% | [3] 10.2% | [4] 39.9% | [9] 22% | [11] 23.6% | [15] 44.1% | [16] 21.3% | [17] 28.8%

CNS(=O)(=O)N1CCc2c(Br)c3c(c(OC)c2C1CCc1ccccc1)OCO3 (stereo not given)
active: [1] -19.5% | [2] -70.3% | [3] 4.7% | [4] -18.6% | [5] -67.7% | [6] -54.3% | [7] -12.3% | [9] -44.9% | [10] -51.3% | [13] -65% | [14] -62.8% | [15] -59.7% | [16] -12% | [17] -75.3% | [18] -86.5% | [19] -24.5% | [20] -9.58%
inactive: [8] 16.6% | [11] 12.1% | [12] 13.1%

Clc1ccccc1Nc1nnc(-c2c[nH]c3ccccc23)o1
active: [7] -25.1% | [10] -33.6% | [12] 6.76% | [15] -5.74% | [17] 9.04% | [18] -43.6%
inactive: [1] 22.2% | [2] 43.9% | [3] 47.1% | [4] 27.2% | [5] 16% | [6] 43.9% | [8] 22.1% | [9] 36% | [11] 21.5% | [13] 41.9% | [14] 16% | [16] 48.5% | [19] 65% | [20] 22.8%

O=Cc1cncc(-c2ccc3ncnc(N4CCc5cc(F)c(Cl)cc54)c3c2)c1
active: [3] 0.287% | [6] -4.62% | [15] -7.23%
inactive: [1] 44.6% | [2] 10.8% | [4] 51.9% | [5] 25.2% | [7] 59% | [8] 21.6% | [9] 18% | [10] 99.7% | [11] 22.5% | [12] 35.5% | [13] 23.7% | [14] 28.2% | [16] 42.1% | [17] 19.2% | [18] 25.8% | [19] 59.1% | [20] 48.6%

NC(=O)c1ccc(-c2ccc3ncnc(N4CCc5cc(F)c(Cl)cc54)c3c2)cn1
inactive: [1] 70.9% | [2] 83.3% | [3] 24.1% | [4] 99.9% | [5] 79.6% | [6] 15.4% | [7] 94.1% | [8] 63% | [9] 66.5% | [10] 47.9% | [11] 49.5% | [12] 34.7% | [13] 78.9% | [14] 49.3% | [15] 40.9% | [16] 95.6% | [17] 79.4% | [18] 63% | [19] 110% | [20] 70.2%

COc1ccc(NC(=O)CSc2nnc(-c3ccc(-c4nc5ccccc5[nH]4)cc3)o2)cc1
inactive: [1] 11.9% | [2] 20.3% | [3] 74.3% | [6] 10.8% | [10] 49.2% | [12] 22.2% | [13] 10.2% | [14] 19.2% | [16] 49.6% | [17] 74.8% | [19] 36.4%
active: [4] -15.8% | [5] 0.884% | [7] 0.861% | [8] 6.46% | [9] -33.8% | [11] 5.8% | [15] -54.4% | [18] -86.6% | [20] 1.64%

FC(F)(F)c1cc2c(Cl)ncnc2n1CCN1CCCCC1
inactive: [1] 34.8% | [2] 97.8% | [3] 64.2% | [4] 76.3% | [5] 57.9% | [6] 94.3% | [8] 95.5% | [9] 92.5% | [10] 75.2% | [11] 50% | [13] 86.9% | [14] 38.8% | [15] 80.8% | [17] 80.9% | [18] 73.4% | [19] 73.6% | [20] 24.1%
active: [7] -80.1% | [12] 0.547% | [16] 9.33%

CS(=O)(=O)c1ccc(-n2nc(C(=O)NCc3ccccc3)cc2-c2ccc(Cl)cc2)cc1
inactive: [1] 89.9% | [2] 85% | [3] 88.1% | [4] 106% | [5] 71.2% | [6] 88.1% | [7] 58.7% | [8] 70% | [9] 71% | [10] 107% | [11] 91.4% | [12] 49.4% | [13] 112% | [14] 96.3% | [15] 94.9% | [16] 82.2% | [17] 73.6% | [18] 99.4% | [19] 98.9% | [20] 93.9%

COc1c2c(c(Br)c3c1C(CCc1ccccc1)N(C)CC3)OCO2 (stereo not given)
inactive: [1] 16.4% | [2] 51.7% | [3] 38.5% | [4] 68.2% | [5] 23.5% | [6] 22.6% | [7] 56.9% | [8] 45.9% | [9] 47.6% | [10] 29.6% | [11] 56.7% | [12] 28.1% | [13] 63.7% | [14] 39.9% | [15] 72.9% | [16] 45.7% | [17] 40.6% | [19] 64.9% | [20] 29%
active: [18] -8.69%

Cn1cc(-c2cc(N)n3nc(-c4c[nH]c5ccccc45)cc3n2)c2cc(Cl)ccc21
inactive: [2] 16.6%
active: [1] -70.7% | [3] -35.3% | [4] -73.7% | [5] -59.5% | [6] -68.5% | [7] -71.9% | [8] -37.8% | [9] -67.8% | [10] -90.8% | [11] -62.6% | [12] 7.97% | [13] -78% | [14] -85.5% | [15] -84.7% | [16] -46.3% | [17] -88% | [18] -92.2% | [19] -84.3% | [20] -75.5%

Cn1cc(-c2cc(N)n3nc(-c4c[nH]c5ccc(Cl)cc45)cc3n2)c2cccnc21
active: [1] -75.7% | [2] -58.4% | [3] -83.6% | [4] -88.9% | [5] -47% | [6] -70.5% | [7] -82.1% | [8] -77.2% | [9] -92.5% | [10] -83.1% | [11] -87.6% | [12] -24.9% | [13] -92.3% | [14] -82.3% | [15] -73.4% | [16] -47.4% | [17] -92.6% | [18] -95.6% | [19] -85.5% | [20] -90.5%

N#Cc1ccc(C(=O)NNC(=O)CSc2nc3sc4c(c3c(=O)n2-c2ccc(Cl)cc2)CCCC4)cc1
active: [4] 7.62% | [14] 3.65% | [18] -43.9%
inactive: [1] 33.2% | [2] 54.1% | [3] 51.7% | [5] 51.8% | [6] 45.6% | [7] 61.5% | [8] 61.9% | [9] 75.5% | [10] 110% | [11] 70.4% | [12] 63.4% | [13] 39.5% | [15] 47.5% | [16] 92.7% | [17] 62.7% | [19] 91.4% | [20] 44.7%

O=C(CSc1nc2sc3c(c2c(=O)n1-c1ccc(Cl)cc1)CCCC3)NNC(=O)c1ccc(Br)cc1
inactive: [1] 55.6% | [2] 45.2% | [3] 52.7% | [4] 17% | [5] 76.9% | [6] 61.2% | [7] 64.4% | [8] 82.6% | [9] 98.5% | [10] 120% | [11] 97.4% | [12] 55.5% | [13] 69.2% | [14] 25.6% | [15] 76% | [16] 84.9% | [17] 84.1% | [19] 98.6% | [20] 71.9%
active: [18] -29.5%

Nc1nnc(-c2cncc(Br)c2)c(-c2c[nH]c3ccc(Cl)cc23)n1
inactive: [1] 84.5% | [2] 74% | [3] 80.9% | [4] 91.9% | [5] 86.9% | [6] 90.9% | [7] 68.1% | [8] 82.9% | [9] 73.9% | [10] 113% | [11] 99.4% | [12] 30.5% | [13] 99.3% | [14] 74.7% | [15] 63.5% | [16] 88.6% | [17] 92.4% | [18] 72.5% | [19] 108% | [20] 86.4%
